Compound activity from PubChem.
Compounds with a hit are over-represented: about 10% of the library has one in this group of screens.
FLuc inh-1 = blocks purified firefly luciferase enzyme activity; purified P. pyralis luciferase, luminescence, biochemical; 76,000 compounds, 2.5% hits; AID 1347043; Potency, µM (doses to about 115 µM), most hits filed as inhibitors; further: nearly all actives have a fitted effect of over 65% in size
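Luminescence read by CCD imaging after purified firefly luciferase (10nM final) was added to substrate buffer holding 10uM D-luciferin and 10uM ATP, pH 7.5, pre-dosed with compound.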
GPT2 inhibitor = inhibitors of human GPT2 alanine aminotransferase. Q8TD30. Recombinant GPT2, coupled pyruvate oxidase/HRP Amplex Red fluorescence. Potency, µM (highest dose often 57.7 µM), most hits filed as inhibitors. 100,000 compounds, 0.25% hits. AID 1671188; further: nearly all actives have a fitted effect of over 60% in size
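Fluorescence read-out: pyruvate from GPT2 turnover coupled to pyruvate oxidase, HRP and Amplex Red (0.2mM ThPP, 0.2U/mL PO and HRP, 50uM Amplex final). Substrates 250uM a-KG, 2mM L-alanine; enzyme 10ng/uL; 30 min RT.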
NPR1 antag = human Npr1 receptor antagonism | P16066 | 76,000 compounds, 1.6% hits | Potency, µM (top dose mostly 46.3 µM), actives largely listed as inhibitors | AID 1347048 | HEK293 hNpr1 GloSensor cGMP, ANP-stimulated luminescence; calls by dose curve; further: nearly all actives have a fitted effect of over 60% in size
Target sequence (P16066 whole entry, looked up): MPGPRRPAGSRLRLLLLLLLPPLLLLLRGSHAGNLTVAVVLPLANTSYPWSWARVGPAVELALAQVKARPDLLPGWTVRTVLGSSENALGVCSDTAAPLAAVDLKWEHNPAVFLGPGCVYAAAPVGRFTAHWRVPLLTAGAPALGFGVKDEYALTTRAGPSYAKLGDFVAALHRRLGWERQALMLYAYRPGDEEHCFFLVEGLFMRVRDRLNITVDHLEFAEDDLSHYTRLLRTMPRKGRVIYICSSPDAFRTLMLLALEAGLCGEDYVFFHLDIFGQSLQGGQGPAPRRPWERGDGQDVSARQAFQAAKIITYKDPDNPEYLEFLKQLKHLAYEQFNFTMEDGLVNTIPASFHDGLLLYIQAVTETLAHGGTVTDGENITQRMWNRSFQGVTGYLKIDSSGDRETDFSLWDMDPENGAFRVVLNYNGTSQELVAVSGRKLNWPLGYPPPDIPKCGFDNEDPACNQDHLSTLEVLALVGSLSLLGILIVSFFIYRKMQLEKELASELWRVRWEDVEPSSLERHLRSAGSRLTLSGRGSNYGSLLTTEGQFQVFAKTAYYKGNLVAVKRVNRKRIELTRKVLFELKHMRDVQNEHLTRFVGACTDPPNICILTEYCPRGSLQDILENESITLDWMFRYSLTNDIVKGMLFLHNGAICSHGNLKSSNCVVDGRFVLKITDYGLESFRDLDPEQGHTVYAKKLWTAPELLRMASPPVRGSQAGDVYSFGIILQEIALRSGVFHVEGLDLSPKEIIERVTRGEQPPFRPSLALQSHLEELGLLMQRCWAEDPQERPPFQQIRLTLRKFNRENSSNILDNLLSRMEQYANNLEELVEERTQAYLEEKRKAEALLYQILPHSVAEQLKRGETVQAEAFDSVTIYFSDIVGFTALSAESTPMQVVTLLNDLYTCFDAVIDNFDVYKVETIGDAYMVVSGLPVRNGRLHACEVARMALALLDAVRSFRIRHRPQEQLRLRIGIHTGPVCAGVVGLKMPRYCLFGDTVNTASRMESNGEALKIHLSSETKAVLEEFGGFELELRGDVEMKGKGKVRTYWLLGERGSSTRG
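Compound pre-incubated 30 min at room temperature on GloSensor-loaded HEK293 cells stably carrying hNpr1 and the pGS-40F cGMP biosensor. Stimulation uses hNppA at 0.1 nM final; luminescence is taken at baseline and 20 min post-agonist.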
NIH3T3 tox = NIH 3T3 cell cytotoxicity | NIH 3T3 viability, CellTiter-Glo ATP luminescence, 48-72 h | Potency, µM (titrated, usually from 96.7 µM), hits mostly inhibitors | 94,000 compounds, 4.3% hits | AID 1345082; further: nearly all actives have a fitted effect of over 55% in size
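Mouse fibroblast NIH 3T3 cells, 400 per well, received compound via pintool and were incubated for 48 or 72 hr prior to CellTiter-Glo ATP luminescence measurement.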
HEK293 tox = HEK 293 cell cytotoxicity | 94,000 compounds, 6.6% hits | AID 1345083 | HEK 293 viability, ATP luminescence (CellTiter-Glo), 48-72 h | Potency, µM (highest dose often 115 µM), actives largely listed as inhibitors; further: nearly all actives have a fitted effect of over 60% in size
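Cytotoxicity was scored by loss of ATP-coupled luminescence (CellTiter-Glo) in HEK 293 cells. Compound treatment ran 48 or 72 hr at 37 degree Celsius, 5% CO2, 95% humidity.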
FLuc SDR no ATP = firefly luciferase binding stabilization, ATP absent | 1,300 compounds, 7.8% hits | AID 1963318 | shares compounds with FLuc inh-1 | Potency, µM (highest dose often 32.7 µM), actives largely listed as activators | Purified FLuc-C-HiBiT, Nano-Glo HiBiT luminescence, no ATP; further: nearly all actives have a fitted effect of over 55% in size
FLuc SDR ATP = stabilizes firefly luciferase with ATP present | shares compounds with FLuc inh-1 | purified FLuc-C-HiBiT + ATP, HiBiT complementation luminescence | Potency, µM (series often up to 32.7 µM), usual class: activators | 1,300 compounds, 8.7% hits;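 further: signal reports ligand binding via conformational change of the enzyme rather than luciferase catalysis; nearly all actives have a fitted effect of over 55% in size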
FLuc inh-2 = blocks firefly luciferase enzymatic activity. shares compounds with FLuc inh-1. purified FLuc-C-HiBiT enzyme, luciferin luminescence. Potency, µM (highest dose often 32.7 µM), actives largely listed as inhibitors. 1,300 compounds, 42% hits. AID 1963320; further: nearly all actives have a fitted effect of over 70% in size
Of the large screens only hits and unclear results are named; the others gave an inactive call (follow-up assays come after a bar, where shown). Unless noted, the call rests on the fitted dose curve; in most records, active means well fitted curve in the direction sought with a large enough effect; inconclusive means small, poorly fitted or top-dose-only effect, or another doubt; inactive means no such curve, though single readings can be large; an effect the other way counts as inactive or inconclusive.

O=C(c1ccccc1Cl)N1CCC(C(=O)N2CCC(c3nc4ncccc4[nH]3)CC2)C1 (centres undefined)	none (no result: FLuc inh-1, NPR1 antag)
COc1ccc(-c2nc3ccccc3s2)cc1NC(=O)c1ccccc1OC	none (no result: FLuc inh-1, GPT2 inhibitor, NPR1 antag, NIH3T3 tox, HEK293 tox) | FLuc SDR no ATP inactive | FLuc SDR ATP inactive | FLuc inh-2 inconclusive
Nc1ccc(-c2nc3ccccc3s2)cc1	none (no result: FLuc inh-1, GPT2 inhibitor, NPR1 antag, NIH3T3 tox, HEK293 tox) | FLuc SDR no ATP inconclusive | FLuc SDR ATP inconclusive | FLuc inh-2 1.76µM
COCCn1c(C)cnc1CC1CCCN(Cc2ccc(F)c(F)c2)C1 (centres undefined)	HEK293 tox inconclusive
Cc1nn(-c2cccc(Br)c2)c(C)c1[C@@H]1C=C[C@@H](NC(=O)CC(C)(C)CC(=O)O)C1	FLuc inh-1 inconclusive, NIH3T3 tox inconclusive, HEK293 tox inconclusive | FLuc SDR no ATP inactive | FLuc SDR ATP inactive | FLuc inh-2 inactive
COc1ccc(-c2nc3ccccc3o2)cc1NC(=O)c1cccnc1	none (no result: FLuc inh-1, GPT2 inhibitor, NPR1 antag, NIH3T3 tox, HEK293 tox) | FLuc SDR no ATP inactive | FLuc SDR ATP inactive | FLuc inh-2 inconclusive
COc1ccc(-c2nc3ccccc3s2)cc1NC(=O)COc1ccc(C)cc1	none (no result: FLuc inh-1, GPT2 inhibitor, NPR1 antag, NIH3T3 tox, HEK293 tox) | FLuc SDR no ATP inactive | FLuc SDR ATP inactive | FLuc inh-2 inactive
O=C(COc1ccccc1)N1CCC(Cc2nc(-c3ccncc3)n[nH]2)CC1	GPT2 inhibitor inconclusive
O=C1c2cnc(-c3ccsc3)nc2OCCN1c1ccccc1	FLuc inh-1 7.1µM, NIH3T3 tox inconclusive, HEK293 tox inconclusive | FLuc SDR no ATP inconclusive | FLuc SDR ATP inconclusive | FLuc inh-2 inconclusive
COc1ccccc1C(=O)NCCn1ccn2nc(-c3ccc(C)cc3C)cc2c1=O	FLuc inh-1 10µM, NIH3T3 tox inconclusive, HEK293 tox inconclusive | FLuc SDR no ATP inactive | FLuc SDR ATP inactive | FLuc inh-2 inconclusive
COc1ccc(-c2cc3c(cn2)CN(Cc2cccnc2)CCN3)cc1OC	FLuc inh-1 5.62µM, HEK293 tox inconclusive | FLuc SDR no ATP inconclusive | FLuc SDR ATP inactive | FLuc inh-2 14.3µM
CC(C)n1cnnc1CN(C)c1nc(N)nc2nc[nH]c12	none | FLuc SDR no ATP inactive | FLuc SDR ATP inactive | FLuc inh-2 inactive
C[S+](=O)([O-])N1CCC(Cn2ccc3c(N4CCOCC4)nc(-c4cccc(C(N)=O)c4)cc32)CC1	NIH3T3 tox inconclusive
COc1ccc(C(=O)COC(=O)CCCC(=O)Nc2ccc(C(C)=O)cc2)cc1	none (no result: FLuc inh-1, GPT2 inhibitor, NPR1 antag, NIH3T3 tox, HEK293 tox) | FLuc SDR no ATP inactive | FLuc SDR ATP inactive | FLuc inh-2 inconclusive
CC(C)(C)CC(=O)N[C@H]1CC(C)(C)[C@@H]2C[C@@](C)(O)CC[C@]12CCC(=O)NCCc1c[nH]c2ccccc12	NIH3T3 tox inconclusive
CC(C)c1nncn1C1CCN(S(=O)(=O)c2ccc(Br)cc2)CC1	NIH3T3 tox inconclusive, HEK293 tox inconclusive
O=C(NC1CCCCC1)N1CCC(Oc2ccc(-c3noc(C4CC4)n3)cc2)C1 (centres undefined)	NIH3T3 tox inconclusive, HEK293 tox inconclusive (no result: FLuc inh-1, NPR1 antag)
O=C(Nc1cnc(-c2ccccc2)nc1)c1cccc(F)c1	FLuc inh-1 inconclusive
COc1ccc(-c2cc3c(cn2)CN(Cc2cccnc2)CCN3)cc1F	FLuc inh-1 5.01µM, NPR1 antag inconclusive, HEK293 tox inconclusive | FLuc SDR no ATP inconclusive | FLuc SDR ATP inactive | FLuc inh-2 14.3µM
O=c1c2nc(Nc3cccc(F)c3)ccc2ncn1-c1cccnc1	NPR1 antag inconclusive, NIH3T3 tox inconclusive, HEK293 tox inconclusive
COc1ccc(-c2nc3ccccc3s2)cc1NC(=O)c1cccc(F)c1	none (no result: FLuc inh-1, GPT2 inhibitor, NPR1 antag, NIH3T3 tox, HEK293 tox) | FLuc SDR no ATP inactive | FLuc SDR ATP inactive | FLuc inh-2 inactive
O=C1CCc2cc(NC(=O)c3n[nH]c4ccccc34)ccc2N1	FLuc inh-1 2.8µM, NIH3T3 tox inconclusive, HEK293 tox inconclusive | FLuc SDR no ATP inconclusive | FLuc SDR ATP inconclusive | FLuc inh-2 3.1µM
O=C(Nc1cccc(-c2nc3ccccc3s2)c1)N1CCC(O)C1 (centres undefined)	none (no result: FLuc inh-1, GPT2 inhibitor, NPR1 antag, NIH3T3 tox, HEK293 tox) | FLuc SDR no ATP inconclusive | FLuc SDR ATP inconclusive | FLuc inh-2 8.8µM
CN1CCc2nc3sc(C(=O)Nc4cccc(C#N)c4)c(N)c3cc2C1	none (no result: FLuc inh-1, GPT2 inhibitor, NPR1 antag, NIH3T3 tox, HEK293 tox) | FLuc SDR no ATP inactive | FLuc SDR ATP inactive | FLuc inh-2 inactive
CCCOc1ccc(CN2C[C@@H](CO)[C@H](c3ccccn3)C2)cc1	HEK293 tox inconclusive
